# Data from ChEMBL document CHEMBL1961873, “Compounds: GSK PKIS; Assays: Nanosyn kinase panel” (2012).
# Key:
# [1] = biological target: Fibroblast growth factor receptor 4 (Homo sapiens) (UniProt P22455); conditions: at 1 µM;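 further: reported figure is the averaged percent inhibition of FGFR4, from the GSK PKIS kinase screening panel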
# [2] = biological target: Tyrosine-protein kinase Fgr (Homo sapiens) (UniProt P09769); conditions: at 0.1 µM
# [3] = biological target: Tyrosine-protein kinase Fgr (Homo sapiens) (UniProt P09769); conditions: at 1 µM
# [4] = biological target: Vascular endothelial growth factor receptor 1 (Homo sapiens) (UniProt P17948); conditions: at 0.1 µM
# Sequence of Vascular endothelial growth factor receptor 1 (Homo sapiens) (P17948 whole entry): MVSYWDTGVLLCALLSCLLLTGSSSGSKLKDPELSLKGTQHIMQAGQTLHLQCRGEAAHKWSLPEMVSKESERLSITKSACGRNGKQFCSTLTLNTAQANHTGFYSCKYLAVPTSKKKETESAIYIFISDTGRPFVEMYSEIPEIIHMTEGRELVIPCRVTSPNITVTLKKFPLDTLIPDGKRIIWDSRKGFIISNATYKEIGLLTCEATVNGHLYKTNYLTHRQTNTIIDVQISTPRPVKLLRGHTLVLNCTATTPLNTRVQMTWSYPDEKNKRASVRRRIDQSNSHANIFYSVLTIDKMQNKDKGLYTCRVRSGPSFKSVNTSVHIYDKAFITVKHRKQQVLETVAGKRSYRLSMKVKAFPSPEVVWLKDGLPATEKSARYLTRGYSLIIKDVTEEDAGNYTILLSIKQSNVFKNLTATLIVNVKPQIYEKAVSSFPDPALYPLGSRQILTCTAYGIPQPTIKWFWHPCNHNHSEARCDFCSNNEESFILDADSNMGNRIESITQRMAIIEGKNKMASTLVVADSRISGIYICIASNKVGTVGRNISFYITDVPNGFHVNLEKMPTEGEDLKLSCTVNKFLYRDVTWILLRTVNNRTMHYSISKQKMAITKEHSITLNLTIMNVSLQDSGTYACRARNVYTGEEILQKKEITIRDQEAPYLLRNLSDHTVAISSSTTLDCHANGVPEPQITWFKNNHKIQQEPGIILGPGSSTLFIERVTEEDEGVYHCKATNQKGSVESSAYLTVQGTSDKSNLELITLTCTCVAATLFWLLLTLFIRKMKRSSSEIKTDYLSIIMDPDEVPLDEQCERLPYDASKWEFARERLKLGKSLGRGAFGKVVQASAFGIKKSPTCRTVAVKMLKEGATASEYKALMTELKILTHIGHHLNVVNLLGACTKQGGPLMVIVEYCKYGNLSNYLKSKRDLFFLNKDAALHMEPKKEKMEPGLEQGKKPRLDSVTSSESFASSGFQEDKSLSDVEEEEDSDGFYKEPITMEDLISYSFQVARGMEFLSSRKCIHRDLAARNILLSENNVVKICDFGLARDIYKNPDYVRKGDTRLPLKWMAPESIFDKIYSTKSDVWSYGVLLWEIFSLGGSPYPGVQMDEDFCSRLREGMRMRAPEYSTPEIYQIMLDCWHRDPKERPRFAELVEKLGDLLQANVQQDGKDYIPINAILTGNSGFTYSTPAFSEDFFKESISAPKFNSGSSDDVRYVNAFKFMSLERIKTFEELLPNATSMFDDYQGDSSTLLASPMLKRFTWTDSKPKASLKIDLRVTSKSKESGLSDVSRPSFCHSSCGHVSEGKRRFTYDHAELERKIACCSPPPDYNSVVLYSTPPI
# [5] = biological target: Vascular endothelial growth factor receptor 1 (Homo sapiens) (UniProt P17948); conditions: at 1 µM
# [6] = biological target: Receptor-type tyrosine-protein kinase FLT3 (Homo sapiens) (UniProt P36888); conditions: at 0.1 µM
# [7] = biological target: Receptor-type tyrosine-protein kinase FLT3 (Homo sapiens) (UniProt P36888); conditions: at 1 µM
# [8] = system: T1, Receptor-type tyrosine-protein kinase FLT3 (Homo sapiens), P36888 [D835Y]; conditions: at 0.1 µM
# T1 sequence (whole entry): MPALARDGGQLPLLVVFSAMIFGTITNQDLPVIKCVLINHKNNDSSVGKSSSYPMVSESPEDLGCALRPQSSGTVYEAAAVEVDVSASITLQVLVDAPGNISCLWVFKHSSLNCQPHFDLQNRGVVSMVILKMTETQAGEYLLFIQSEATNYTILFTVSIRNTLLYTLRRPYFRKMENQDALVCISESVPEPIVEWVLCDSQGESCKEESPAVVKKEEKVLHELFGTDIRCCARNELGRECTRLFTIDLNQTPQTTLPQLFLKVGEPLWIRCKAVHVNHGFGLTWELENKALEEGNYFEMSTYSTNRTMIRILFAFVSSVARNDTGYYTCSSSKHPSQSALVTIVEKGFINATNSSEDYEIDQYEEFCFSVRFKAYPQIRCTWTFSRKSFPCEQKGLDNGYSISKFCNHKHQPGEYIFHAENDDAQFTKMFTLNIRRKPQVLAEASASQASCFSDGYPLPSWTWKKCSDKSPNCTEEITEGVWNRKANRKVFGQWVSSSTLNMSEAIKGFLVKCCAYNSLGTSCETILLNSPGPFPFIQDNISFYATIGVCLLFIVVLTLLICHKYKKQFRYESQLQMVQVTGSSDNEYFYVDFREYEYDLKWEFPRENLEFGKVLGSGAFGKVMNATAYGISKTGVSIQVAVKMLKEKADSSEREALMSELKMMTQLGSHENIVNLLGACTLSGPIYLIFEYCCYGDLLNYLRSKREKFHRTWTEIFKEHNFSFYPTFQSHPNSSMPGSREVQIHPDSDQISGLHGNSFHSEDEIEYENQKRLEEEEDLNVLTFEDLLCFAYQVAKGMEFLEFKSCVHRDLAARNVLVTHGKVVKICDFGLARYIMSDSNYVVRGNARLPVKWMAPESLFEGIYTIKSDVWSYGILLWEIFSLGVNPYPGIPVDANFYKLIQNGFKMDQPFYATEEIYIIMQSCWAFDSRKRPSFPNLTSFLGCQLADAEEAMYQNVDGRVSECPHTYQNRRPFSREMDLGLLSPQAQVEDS
# [9] = biological target: Non-receptor tyrosine-protein kinase TYK2 (Homo sapiens) (UniProt P29597); conditions: at 1 µM;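 further: values are mean percent inhibition of TYK2 kinase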
# [10] = biological target: T2, Tyrosine-protein kinase receptor TYRO3 (Homo sapiens) (UniProt Q06418); conditions: at 0.1 µM
# T2 sequence (whole entry): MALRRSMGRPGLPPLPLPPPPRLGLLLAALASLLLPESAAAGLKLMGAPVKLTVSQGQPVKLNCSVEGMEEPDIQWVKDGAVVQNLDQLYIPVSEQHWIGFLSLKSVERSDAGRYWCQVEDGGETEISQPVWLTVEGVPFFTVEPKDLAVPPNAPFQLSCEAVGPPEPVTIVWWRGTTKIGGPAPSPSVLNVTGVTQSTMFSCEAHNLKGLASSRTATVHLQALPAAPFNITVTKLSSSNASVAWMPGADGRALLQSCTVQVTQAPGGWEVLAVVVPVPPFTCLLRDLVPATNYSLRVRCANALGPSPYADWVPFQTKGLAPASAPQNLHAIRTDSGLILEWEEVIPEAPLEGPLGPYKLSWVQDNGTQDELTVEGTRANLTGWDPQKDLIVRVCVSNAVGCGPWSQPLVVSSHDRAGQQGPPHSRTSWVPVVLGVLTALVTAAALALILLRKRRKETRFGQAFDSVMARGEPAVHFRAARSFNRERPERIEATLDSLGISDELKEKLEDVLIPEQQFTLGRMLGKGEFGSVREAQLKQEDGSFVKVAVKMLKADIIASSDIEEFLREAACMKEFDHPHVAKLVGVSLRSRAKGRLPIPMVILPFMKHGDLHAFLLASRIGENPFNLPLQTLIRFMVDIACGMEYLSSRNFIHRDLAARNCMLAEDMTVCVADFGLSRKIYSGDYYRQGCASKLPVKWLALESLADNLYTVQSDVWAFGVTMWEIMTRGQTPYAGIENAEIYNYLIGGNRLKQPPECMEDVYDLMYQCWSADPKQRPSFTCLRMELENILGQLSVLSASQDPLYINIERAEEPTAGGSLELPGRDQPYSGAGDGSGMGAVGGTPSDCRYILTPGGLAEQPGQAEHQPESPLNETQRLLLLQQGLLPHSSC
# [11] = biological target: T2, Tyrosine-protein kinase receptor TYRO3 (Homo sapiens); conditions: at 1 µM
# [12] = biological target: Tyrosine-protein kinase Yes (Homo sapiens) (UniProt P07947); conditions: at 0.1 µM
# Sequence of Tyrosine-protein kinase Yes (Homo sapiens) (P07947 2-543 limits assumed): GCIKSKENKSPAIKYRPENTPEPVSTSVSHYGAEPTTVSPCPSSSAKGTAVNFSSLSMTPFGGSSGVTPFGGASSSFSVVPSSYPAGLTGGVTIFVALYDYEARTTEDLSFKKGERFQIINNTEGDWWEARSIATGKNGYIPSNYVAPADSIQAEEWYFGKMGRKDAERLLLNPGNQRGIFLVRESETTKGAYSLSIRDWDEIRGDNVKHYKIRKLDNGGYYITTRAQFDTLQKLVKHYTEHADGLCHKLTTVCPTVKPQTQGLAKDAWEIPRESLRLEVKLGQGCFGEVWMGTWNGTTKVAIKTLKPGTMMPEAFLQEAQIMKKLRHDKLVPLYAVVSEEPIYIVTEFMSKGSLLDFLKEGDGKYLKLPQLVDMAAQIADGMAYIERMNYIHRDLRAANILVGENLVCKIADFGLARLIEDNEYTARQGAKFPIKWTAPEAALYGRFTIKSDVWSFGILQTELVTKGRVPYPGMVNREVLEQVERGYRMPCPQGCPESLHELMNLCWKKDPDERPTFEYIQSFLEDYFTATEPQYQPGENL
# [13] = biological target: Tyrosine-protein kinase Yes (Homo sapiens) (UniProt P07947); conditions: at 1 µM
# [14] = biological target: T3, Tyrosine-protein kinase ZAP-70 (Homo sapiens) (UniProt P43403); conditions: at 0.1 µM
# T3 sequence (whole entry): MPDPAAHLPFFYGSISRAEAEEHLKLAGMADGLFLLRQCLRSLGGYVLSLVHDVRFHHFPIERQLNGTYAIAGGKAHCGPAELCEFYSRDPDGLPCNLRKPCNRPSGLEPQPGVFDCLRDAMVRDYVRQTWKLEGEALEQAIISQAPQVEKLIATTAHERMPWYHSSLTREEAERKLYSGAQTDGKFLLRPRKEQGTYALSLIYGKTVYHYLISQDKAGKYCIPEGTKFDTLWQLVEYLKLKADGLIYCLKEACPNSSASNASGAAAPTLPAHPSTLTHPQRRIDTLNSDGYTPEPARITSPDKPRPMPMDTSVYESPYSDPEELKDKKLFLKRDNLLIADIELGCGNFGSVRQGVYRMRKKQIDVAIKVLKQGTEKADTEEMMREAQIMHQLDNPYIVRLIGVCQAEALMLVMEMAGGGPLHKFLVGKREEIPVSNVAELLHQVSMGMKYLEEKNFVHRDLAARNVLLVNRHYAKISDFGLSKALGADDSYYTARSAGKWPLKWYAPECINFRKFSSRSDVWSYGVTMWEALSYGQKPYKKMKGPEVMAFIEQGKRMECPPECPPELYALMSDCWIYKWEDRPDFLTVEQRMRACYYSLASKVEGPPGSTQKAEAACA
# [15] = biological target: T3, Tyrosine-protein kinase ZAP-70 (Homo sapiens); conditions: at 1 µM
# [16] = biological target: Serine/threonine-protein kinase B-raf (Homo sapiens) (UniProt P15056); conditions: at 0.1 µM
# Sequence of Serine/threonine-protein kinase B-raf (Homo sapiens) (P15056 whole entry): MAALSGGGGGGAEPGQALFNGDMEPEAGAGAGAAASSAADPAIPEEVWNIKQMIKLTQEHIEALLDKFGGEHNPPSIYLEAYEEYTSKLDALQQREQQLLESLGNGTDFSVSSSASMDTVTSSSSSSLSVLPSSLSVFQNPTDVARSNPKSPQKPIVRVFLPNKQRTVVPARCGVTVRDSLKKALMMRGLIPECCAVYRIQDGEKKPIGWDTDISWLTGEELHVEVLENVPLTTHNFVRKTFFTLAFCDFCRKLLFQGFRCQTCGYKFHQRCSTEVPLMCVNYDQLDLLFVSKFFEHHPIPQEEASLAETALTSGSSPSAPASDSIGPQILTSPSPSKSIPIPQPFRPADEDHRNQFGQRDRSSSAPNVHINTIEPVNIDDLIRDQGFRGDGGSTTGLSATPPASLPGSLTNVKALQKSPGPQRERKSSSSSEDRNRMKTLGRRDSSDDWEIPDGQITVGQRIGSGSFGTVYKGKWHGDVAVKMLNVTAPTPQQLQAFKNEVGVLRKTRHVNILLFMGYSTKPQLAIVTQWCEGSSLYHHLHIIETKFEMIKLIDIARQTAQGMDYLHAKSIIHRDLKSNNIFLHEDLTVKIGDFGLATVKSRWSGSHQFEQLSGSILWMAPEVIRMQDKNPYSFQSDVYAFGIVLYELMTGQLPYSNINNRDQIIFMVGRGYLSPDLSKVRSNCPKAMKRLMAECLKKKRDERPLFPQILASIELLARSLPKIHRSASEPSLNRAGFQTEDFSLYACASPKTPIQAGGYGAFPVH
# [17] = biological target: Serine/threonine-protein kinase B-raf (Homo sapiens) (UniProt P15056); conditions: at 1 µM
# [18] = system: Serine/threonine-protein kinase B-raf (Homo sapiens), P15056 [V600E]; conditions: at 0.1 µM
# Sequence of Serine/threonine-protein kinase B-raf (Homo sapiens), P15056 [V600E] (P15056 whole entry V600E): as the sequence (P15056 whole entry) above, with V600E counted along it
# [19] = system: Serine/threonine-protein kinase B-raf (Homo sapiens), P15056 [V600E]; conditions: at 1 µM
# [20] = biological target: RAF proto-oncogene serine/threonine-protein kinase (Homo sapiens) (UniProt P04049); conditions: at 0.1 µM;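 further: values are mean CRAF kinase inhibition from profiling of the GSK Published Kinase Inhibitor Set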
# Sequence of RAF proto-oncogene serine/threonine-protein kinase (Homo sapiens) (P04049 whole entry): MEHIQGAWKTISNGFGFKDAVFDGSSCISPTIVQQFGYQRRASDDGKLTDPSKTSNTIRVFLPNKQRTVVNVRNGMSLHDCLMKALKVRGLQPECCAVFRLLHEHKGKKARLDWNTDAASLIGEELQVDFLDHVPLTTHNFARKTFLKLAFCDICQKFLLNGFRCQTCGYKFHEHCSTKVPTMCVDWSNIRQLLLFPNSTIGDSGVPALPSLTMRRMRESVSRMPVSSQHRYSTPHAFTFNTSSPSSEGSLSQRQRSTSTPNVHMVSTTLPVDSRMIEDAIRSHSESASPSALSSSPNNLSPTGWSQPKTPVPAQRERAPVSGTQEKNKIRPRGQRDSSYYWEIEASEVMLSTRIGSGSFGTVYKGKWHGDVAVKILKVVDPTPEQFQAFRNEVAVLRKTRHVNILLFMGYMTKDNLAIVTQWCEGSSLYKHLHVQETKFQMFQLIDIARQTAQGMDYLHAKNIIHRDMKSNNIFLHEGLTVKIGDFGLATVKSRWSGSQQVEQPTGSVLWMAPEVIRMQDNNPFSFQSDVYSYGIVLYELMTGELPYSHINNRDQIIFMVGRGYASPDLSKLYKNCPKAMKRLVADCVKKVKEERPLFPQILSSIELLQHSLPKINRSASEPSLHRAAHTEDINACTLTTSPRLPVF
# Sequence of Tyrosine-protein kinase Fgr (Homo sapiens) (P09769 2-529 limits assumed): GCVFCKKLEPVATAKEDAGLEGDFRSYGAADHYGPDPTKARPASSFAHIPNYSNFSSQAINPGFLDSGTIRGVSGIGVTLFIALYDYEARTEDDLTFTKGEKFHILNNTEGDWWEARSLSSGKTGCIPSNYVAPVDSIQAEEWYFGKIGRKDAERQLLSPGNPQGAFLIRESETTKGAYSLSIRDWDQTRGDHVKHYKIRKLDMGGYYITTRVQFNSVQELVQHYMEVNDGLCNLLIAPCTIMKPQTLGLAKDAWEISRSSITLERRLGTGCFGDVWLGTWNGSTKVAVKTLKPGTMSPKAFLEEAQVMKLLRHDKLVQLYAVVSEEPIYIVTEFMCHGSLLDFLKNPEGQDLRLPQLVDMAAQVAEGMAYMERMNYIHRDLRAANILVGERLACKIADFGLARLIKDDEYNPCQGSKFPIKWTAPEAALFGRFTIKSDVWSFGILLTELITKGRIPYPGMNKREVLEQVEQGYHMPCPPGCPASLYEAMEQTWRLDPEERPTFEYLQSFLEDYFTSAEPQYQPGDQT
# Sequence of Fibroblast growth factor receptor 4 (Homo sapiens) (P22455 22-802 limits assumed): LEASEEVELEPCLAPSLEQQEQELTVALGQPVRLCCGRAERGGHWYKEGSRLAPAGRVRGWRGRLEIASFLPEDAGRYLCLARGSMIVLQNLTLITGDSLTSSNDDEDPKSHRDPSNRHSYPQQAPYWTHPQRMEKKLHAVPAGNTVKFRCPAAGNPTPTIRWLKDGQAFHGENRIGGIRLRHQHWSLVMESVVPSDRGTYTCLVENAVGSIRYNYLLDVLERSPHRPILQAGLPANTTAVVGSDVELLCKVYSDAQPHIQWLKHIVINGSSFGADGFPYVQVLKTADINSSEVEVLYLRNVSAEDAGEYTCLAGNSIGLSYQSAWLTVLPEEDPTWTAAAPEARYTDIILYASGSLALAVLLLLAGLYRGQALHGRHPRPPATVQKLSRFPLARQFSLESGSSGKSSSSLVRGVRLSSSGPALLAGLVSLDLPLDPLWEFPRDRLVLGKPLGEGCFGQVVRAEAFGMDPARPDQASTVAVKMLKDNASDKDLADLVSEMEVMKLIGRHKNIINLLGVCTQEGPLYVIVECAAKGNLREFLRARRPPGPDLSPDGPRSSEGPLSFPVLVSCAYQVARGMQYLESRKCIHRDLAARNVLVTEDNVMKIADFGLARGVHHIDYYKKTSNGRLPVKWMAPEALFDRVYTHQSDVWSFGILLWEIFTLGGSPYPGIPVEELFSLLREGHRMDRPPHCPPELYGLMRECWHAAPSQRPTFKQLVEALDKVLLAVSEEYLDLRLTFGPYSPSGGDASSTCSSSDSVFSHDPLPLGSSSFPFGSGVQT
Compound,inhibition [1] [%],inhibition [2] [%],inhibition [3] [%],inhibition [4] [%],inhibition [5] [%],inhibition [6] [%],inhibition [7] [%],inhibition [8] [%],inhibition [9] [%],inhibition [10] [%],inhibition [11] [%],inhibition [12] [%],inhibition [13] [%],inhibition [14] [%],inhibition [15] [%],inhibition [16] [%],inhibition [17] [%],inhibition [18] [%],inhibition [19] [%],inhibition [20] [%]
CCc1ccc(Oc2nccc(-c3c(-c4ccc(F)cc4)ncn3C3CCNCC3)n2)cc1,1.42,2.39,6.95,2.69,3.25,5.16,5.11,-2.28,-1.9,1.15,1.06,4.27,7.31,-0.22,-4.21,4.48,10.2,4.23,8.72,1.49
COc1cc2ncn(-c3cc(OCc4ccccc4C(F)(F)F)c(C(C)=O)s3)c2cc1OC,0.4,3.6,6.26,1.7,1.67,1.77,5.32,1.44,-0.07,1.52,2.25,2.59,6.19,-0.08,-3.94,5.13,5.83,4.21,4.4,-0.73
CS(=O)(=O)CCNCc1cc(-c2cc3c(Nc4ccc(OCc5cccc(F)c5)c(Cl)c4)ncnc3s2)cs1,1.36,2.51,4.32,0.1,0.78,2.69,6.93,-4.23,-4,2.21,4.28,3.05,6.33,2.63,1.06,6.76,9.8,4.4,5.09,2.35
Cc1ccc(C(=O)NC2CCC2)cc1-c1ccc(C(=O)NCC2CC2)cc1,1.12,0.84,4.82,1.31,-0.61,0.07,1.62,0.48,-2.49,1.07,1.69,1.57,0.45,3.05,3.75,3.33,2.03,3.91,3.62,-1.45
Cc1ccc(C(=O)NC(C)C)cc1-c1ccc(C(=O)NCC2CC2)cc1,0.47,-1.7,-1.1,0.43,-1.81,-4.25,-1.66,-1.15,2.94,-2.22,-0.5,-0.21,-0.56,-5.65,-1.41,-3.13,-5.03,-4.24,-2.75,-1.46
NCc1ccc(-n2c(-c3nonc3N)nc3cnccc32)cc1,0.49,1.73,3.12,1.08,1.4,1.23,3.45,-4.05,-2.73,1.87,3.1,0.26,3.43,,6.32,7.22,9.93,8.7,8.53,8.42
CNC(=O)c1cncc(/C=C/c2c(C)cccc2C)c1,-4.47,6.6,29.6,1.75,1.51,-1.59,1.3,3.49,0.52,0.85,2.18,6.81,33,-2.13,-4.22,0.8,5.69,-0.11,2.82,-5.49
NC(=O)c1cc(-c2ccc(F)cc2)cc(-c2ccncc2)c1N,-0.36,5.32,3.24,0.41,0.85,3.14,2.01,-6.54,-2.58,4.68,3.84,3.3,8.03,3.36,4.08,6.39,7.79,7.49,7.36,0.54
NS(=O)(=O)c1ccc(N/N=C2\C(=O)Nc3ccc(-c4cnco4)cc32)cc1,-2.44,3.25,12.9,-0.89,7.48,5.93,38.3,22.6,9.13,2.48,12.4,2.12,12.1,,2.47,3.07,5.71,1.57,4.4,0.67
COc1ccc2ncn(-c3cc(O[C@H](C)c4ccccc4Cl)c(C(N)=O)s3)c2c1,-2.23,2.3,3.06,0.27,3.7,-1.31,4.52,2.46,-5.78,3.88,3.45,1.1,0.5,-4.58,0.58,5.68,4.96,3.17,3.29,0.5
Fc1ccc(-c2ncn(C3CCNCC3)c2-c2ccnc(Oc3ccc(F)c(F)c3)n2)cc1,-4.24,2.76,3.69,0.45,4.56,-1.09,4.18,-2.41,-5.44,1.82,1.35,2.3,0.42,-5.04,-3.78,6.07,6.2,4.48,4.06,-1.78
CN(C)c1ccc2c(c1)/C(=C/Nc1ccc(S(N)(=O)=O)cc1)C(=O)N2,3.82,2.49,16.7,1.02,12.6,3.53,17.7,0.41,17.2,3.54,7.48,2.8,14.3,2.05,5.7,2.49,4.91,2.9,5,3.91
c1ccc(Oc2ccc(Nc3ncc(-c4ccccc4)o3)cc2)cc1,3.31,1.2,4.81,1.53,4.46,2.44,13.3,0.51,-0.96,2.18,1.97,0.58,-0.25,1.43,0.91,1.29,1.47,2.23,1.97,0.01
COc1cc(Nc2ncc3c(C)nc(-c4cccc(C(F)(F)F)c4)n3n2)cc(OC)c1OC,0.75,7.22,14,2.19,5.18,6.14,36.3,3.11,-1.24,4.04,10.6,11.6,42.7,1.78,2.75,5.44,14.8,5.48,13.2,3.02
Fc1ccc(-c2ncn(C3CCNCC3)c2-c2ccnc(Oc3ccc4c(c3)OCO4)n2)cc1,0.91,3.23,7.38,0.92,2.35,4.05,7.47,-0.87,-3.97,1.93,3.42,3.41,3.52,0.26,-6.92,7.39,12.7,6.25,8.22,1.31
